The entries come from a sample that favours hits as a whole.
DT40 TDP1 CPT: DT40-hTDP1 cell growth loss with CPT; chicken DT40 Tdp1-/-;hTDP1 cells + 20 nM CPT, ATP luminescence, 48 h; Potency, µM (series often up to 46.2 µM), inactives show at the top dose activity change, negative = growth inhibition, hits mostly inhibitors; 420,000 compounds, 12% hits; AID 686979; further: potency means the concentration at half of the fitted maximal effect; nearly all actives have a fitted effect of over 55% in size
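Cell growth measured by CellTiter-Glo luminescence after a minimum 48 h, 37 C compound exposure with 20 nM CPT in Tdp1-knockout DT40 cells stably expressing hTDP1, seeded 400/well; qHTS titration format.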
HT1080NT lethal: kills 2HG-producing HT-1080-NT fibrosarcoma cells; HT-1080-NT fibrosarcoma viability, CellTiter-Glo ATP luminescence, 48 h; Potency, µM (top dose mostly 46.1 µM), inactives show at the highest dose activity, negative = less viability, actives largely listed as cytotoxic; 360,000 compounds, 1.6% hits; AID 686970;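 further: NT is the 2HG producing partner of a matched IDH1 knockdown line; potency means the concentration at half of the fitted maximal effect; 0% = DMSO-treated cells and -100% = media-only wells without cells; nearly all actives have a fitted effect of over 55% in size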
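HT-1080-NT fibrosarcoma cells (2HG-overproducing), 750 cells/well in RPMI with 5% FBS, dosed after 2 h and incubated 48 h at 37C. CellTiter-Glo luminescence normalized to DMSO and no-cell wells; concentration-response curves fitted and classed.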
DT40 TDP1 no CPT: qHTS for Inhibitors of human tyrosyl-DNA phosphodiesterase 1 (TDP1): qHTS in cells in absence of CPT; AID 686978, 2013; 420,000 compounds, 15% hits; Potency, µM (series often up to 46.2 µM), for inactives: at the highest dose activity change, negative = growth inhibition, actives largely listed as inhibitors; DT40 Tdp1-/- hTDP1 cells, no CPT, ATP luminescence, 48 h; further: potency means the concentration at half of the fitted maximal effect; nearly all actives have a fitted effect of over 55% in size
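Chicken DT40 Tdp1-/- cells stably complemented with human TDP1 were seeded at 400 cells/well with DMSO in place of 20 nM camptothecin. After compound pinning, cells grew at least 48 hr at 37 °C; viability read by CellTiter-Glo luminescence.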
IL1B secr inh: inflammasome signaling inhibition, IL-1 beta readout; THP-1 LPS/ATP IL-1B secretion, AlphaLISA, 16 h; active compounds read low; 360,000 compounds, 4.7% hits; AID 743279; activity change, % at 57.5 µM; in the data active means activity change below about -50%; inconclusive means mostly about -30% to -49%
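THP-1 cells pretreated 1 hr with compounds (up to 57.5 uM final), then stimulated with LPS (250 ng/mL final) plus ATP (1.25 mM final); secreted IL-1B measured by AlphaLISA after 16 hr, decreased signal indicating inhibition.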
12-LOX inh: inhibitors of human 12S-lipoxygenase ALOX12 | AID 1671190 | Potency, µM (highest dose often 108 µM), for the others: top-dose activity change, negative = inhibition, usual class: inhibitors | purified 12hLO, xylenol orange hydroperoxide absorbance | P18054 | 580,000 compounds, 1.1% hits; further: potency means the concentration at half of the fitted maximal effect
Target sequence (P18054 whole entry, looked up): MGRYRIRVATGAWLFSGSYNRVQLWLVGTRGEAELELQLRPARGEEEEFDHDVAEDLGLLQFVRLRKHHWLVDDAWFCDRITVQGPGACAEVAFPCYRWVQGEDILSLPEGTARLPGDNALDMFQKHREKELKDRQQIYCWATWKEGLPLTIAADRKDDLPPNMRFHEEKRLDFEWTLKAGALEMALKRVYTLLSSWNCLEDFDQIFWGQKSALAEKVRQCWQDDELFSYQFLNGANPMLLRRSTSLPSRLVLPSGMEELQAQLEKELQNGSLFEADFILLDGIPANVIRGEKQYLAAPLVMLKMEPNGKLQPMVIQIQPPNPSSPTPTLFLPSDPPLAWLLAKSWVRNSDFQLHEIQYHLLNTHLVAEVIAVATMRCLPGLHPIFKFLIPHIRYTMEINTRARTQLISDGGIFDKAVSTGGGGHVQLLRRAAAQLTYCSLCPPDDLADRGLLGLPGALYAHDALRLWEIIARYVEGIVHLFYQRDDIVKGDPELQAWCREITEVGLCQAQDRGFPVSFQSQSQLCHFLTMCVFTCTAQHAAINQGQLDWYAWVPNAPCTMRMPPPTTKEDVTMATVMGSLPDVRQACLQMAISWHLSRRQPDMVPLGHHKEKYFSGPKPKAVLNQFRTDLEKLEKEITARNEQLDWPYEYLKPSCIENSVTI
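Hydroperoxide product was detected by ferrous iron/xylenol orange as the 573 to 405 nm absorbance ratio. Arachidonic acid at 40 uM (final) was turned over for 30 min at room temperature by 150 nM human 12hLO, pH 7.0 Hepes buffer, after 15 min compound preincubation.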
HT1080 IDH1KD tx: HT-1080 IDH1 knockdown cell toxicity (counter line); Potency, µM (series often up to 46.1 µM), inactives show top-dose activity, negative = toxicity, hits mostly cytotoxic; HT-1080 IDH1 knockdown viability, ATP luminescence, 48 h; 360,000 compounds, 2% hits;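 further: potency means the concentration at half of the fitted maximal effect; 0% = DMSO wells and -100% = cell-free medium wells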
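Luminescent ATP read-out (CellTiter-Glo, 10 min at room temperature) after 48 h compound exposure at 37 °C gave viability of IDH1-knockdown HT-1080 cells. Activity was normalised to DMSO and cell-free wells, then fitted as concentration-response curves.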
Active calls of the source: *; i = inactive; ? = inconclusive; . = no result given; [ ] = remark or other dose. Unless noted, the call rests on the fitted dose curve; in most records, active means well fitted curve in the direction sought with a large enough effect; inconclusive means small, poorly fitted or top-dose-only effect, or another doubt; inactive means no such curve, though single readings can be large; an effect the other way counts as inactive or inconclusive. Unless noted, on the % scale 0 is the no-effect control and ±100 the full control effect.

SMILES	DT40 TDP1 CPT	HT1080NT lethal	DT40 TDP1 no CPT	IL1B secr inh	12-LOX inh	HT1080 IDH1KD tx
COc1cccc(Nc2c3c(nc4c(-c5ccccc5)c(C)nn24)CCC3)c1	5.8%	13.8%	13µM*	1.1	-7.1%	-4.6%
COc1ccc(C(=O)NC(=S)NCc2cccnc2)cc1OC	-20.8%	-6.9%	?	11.2	?	-13.9%
COc1ccccc1CNC(=O)CSc1nnc(C)c2c(C)n(-c3ccccc3)nc12	20.6µM*	.	23.1µM*	.	-24.7%	.
O=C(NCCN1C(=O)S/C(=C\c2ccc(Cl)c(Cl)c2)C1=O)c1cnccn1	?	-1.9%	?	0.0	12.7%	-2.9%
CCCOc1ccc(C(=O)Nc2ccc(NC(=O)c3cccc(Cl)c3)cc2)cc1	-10.1%	.	-22.2%	.	?	.
Cn1nc2n(c1=O)CCN(C(=O)CC1=CCCCC1)CC2	.	.	.	.	46.0%	.
CCCCn1nnnc1SCC(=O)c1cc(Cl)ccc1OC	-15.5%	7.8%	-14.6%	-57.3*	9.6%[57.4 µM]	10.6%
CCC(C)(C)c1ccc(OCCCC[n+]2cccc(C)c2)c(C(C)(C)CC)c1	0.581µM*	6.51µM*	0.92µM*	-179.9*	?	4.11µM*
CNC(=O)[C@@H]1CN(C(=O)c2coc(C)n2)C[C@H]1COC	.	.	.	.	9.5%	.
COc1ccc(-n2nnnc2C(c2cccs2)N2CCN(C/C=C/c3ccccc3)CC2)cc1 (stereo not drawn)	16.4µM*	?	16.4µM*	0.0	?	?
O=C(/C=C/c1cccc(C(F)(F)F)c1)Nc1ccc(F)c(F)c1F	.	.	.	.	-39.5%	.
COc1ccc(CNC(=O)C2CCN(c3nnc(-n4cccc4CNc4ccc(C)cc4)s3)CC2)c(OC)c1	16.4µM*	.	13µM*	.	-3.7%	.
CC(=O)N1CCN(C(=O)CCc2c(C)c3ccc(O)cc3oc2=O)CC1	.	.	.	.	2.1%	.
Nc1c(C(=O)Nc2ccccc2)sc2nc3c(cc12)CN(Cc1ccccc1)CC3	?	.	23.1µM*	.	-16.4%	.
COc1cccc(-n2cnc3c(sc4nc(N5CCOCC5)c5c(c43)CCCC5)c2=O)c1	?	23.2%	18.4µM*	-54.4*	19.0%	16.5%
O=C1ON=C(c2ccccc2)/C1=C/c1ccc(OS(=O)(=O)c2ccccc2)cc1	-27.5%	-2.3%	?	8.5	17.8µM*	-3.1%
CCc1nnc(SCc2cccc(Cl)c2)c2cc3sccc3n12	?	.	?	.	-16.3%	.
Cc1cc(C(=O)NCc2nc(-c3cccc(NC(=O)c4cc(C)oc4C)c3)oc2C)nc(C)n1	-15.0%[9.04 µM]	.	20.6µM*	.	12.5%	.
COc1ccccc1NS(=O)(=O)c1cccc(C(=O)N/N=C/c2c(C)nn(-c3ccccc3)c2N2CCCC2)c1	20.6µM*	1.9%	20.6µM*	-1.7	-8.0%	0.9%
C/C(=N/NS(=O)(=O)c1ccc(Cl)cc1)c1ccncc1	?	1.1%	11.4%	-1.1	?	2.6%
Cc1cc(C)cc(OCC(=O)N2N=C(C(F)(F)F)CC2(O)C(C)(C)C)c1 (stereo not drawn)	?	18.4µM*	?	1.9	?	16.4µM*
Cc1noc(C)c1-c1nc(NCc2cccs2)c2ccccc2n1	?	.	23.1µM*	.	28.2µM*	.
O=C(NCc1ccco1)C1CCCN1C(=O)Nc1cccc(Cl)c1 (stereo not drawn)	-7.4%	-1.6%	9.0%	11.6	?	-4.2%
CCCCOc1ccc(CC(N)=O)cc1	-2.1%	16.1%	-13.9%	.	.	19.0%
COc1ccccc1NC(=O)Nc1nc(CC(=O)NCC2CCCCC2)cs1	.	.	.	.	-4.2%	.
SMILES	DT40 TDP1 CPT	HT1080NT lethal	DT40 TDP1 no CPT	IL1B secr inh	12-LOX inh	HT1080 IDH1KD tx
Cc1cc(NCc2cccnc2)n2nc(C(F)(F)F)c(-c3ccccc3Cl)c2n1	.	.	.	.	16.8%	.
CCOc1ccc(NC(=O)CN(C)C(=O)c2ccccc2OCc2c(C)noc2C)cc1OCC	?	-1.0%	0.651µM*	7.0	4.8%	2.2%
O=C(NCCCN1CCCC1)C1CCN(C(=O)c2cc3sccc3n2Cc2ccc(F)cc2)CC1	16.4µM*	?	?	3.9	1.7%	?
COC(=O)c1ccc2oc(=O)c(S(=O)(=O)c3ccc(Cl)cc3)cc2c1	.	.	.	.	-0.4%	.
CCN(C(=O)COC(=O)C1CC1C)c1c(N)n(Cc2ccccc2)c(=O)[nH]c1=O (stereo not drawn)	-4.2%	10.8%	-5.3%	5.9	-21.9%	6.6%
Cn1c(NCc2ccccc2)nc2cc(-c3cccc(C(F)(F)F)c3)sc2c1=O	?	12.0%	18.4µM*	0.0	13.7%	7.6%
Cc1ccc(S(=O)(=O)N2CCOCC2)cc1C(=O)OCc1nnc(-c2ccccc2)o1	?	-5.4%	?	29.8	12.8%	0.4%
CCCCc1ccc(Nc2ncnc3c2cnn3-c2ccccc2)cc1	.	.	.	.	-2.7%	.
C[C@@H]1CN([C@H](C)CO)C(=O)c2c(c3ccccc3n2C)-c2ccccc2CO[C@H]1CN(C)Cc1ccccc1	?	?	?	?	-19.4%	?
CSc1cc(-c2ccc(Cl)cc2)c(C(=O)NC(C)C)s1	9.2µM*	18.4%	11.6µM*	-13.9	46.8%	10.0%
COc1ccc(-c2cc(C(F)(F)F)nc(S(=O)(=O)CCCC(=O)Nc3ccccc3C(F)(F)F)n2)cc1OC	1.16µM*	.	2.06µM*	.	?	.
Cc1ccc(C(=O)/C=C/c2ccc(-c3ccccc3Cl)o2)cc1	.	.	.	.	7.08µM*	.
Cc1ccc(N(Cc2cccs2)C(=O)c2ccccc2Cl)cc1	13µM*	.	18.4µM*	.	-1.5%	.
COc1ccccc1CNC(=O)CCC[C@H]1NC[C@@H]2C[C@H]1CN(Cc1ccccc1)C2	.	.	.	.	10µM*	.
COc1ccc2nc(C)cc(N3CCC(C(N)=O)CC3)c2c1	12.9%	0.6%	-21.7%	-18.0	-3.9%	15.3%
O=C(Nc1ccccc1N1CCOCC1)c1cc(-c2ccco2)nc2ccccc12	20.6µM*	?	20.6µM*	-17.1	0.0%	-22.6%
C#CCOc1ccc(C(=O)N[C@@H]2CN(Cc3cccc(OC)c3)CCC[C@H]2O)cc1	.	.	.	.	4.8%[176 µM]	.
CCOC(=O)C1(Cc2ccc(Cl)cc2)CCN(C(C)Cc2ccc(O)c(OC)c2)CC1 (stereo not drawn)	9.2µM*	-27.4%	3.26µM*	-50.8*	?	-14.5%
O=C(CSc1nc2c(oc3ccccc32)c(=O)n1-c1ccccc1)Nc1ccc(F)c(Cl)c1	?	.	13µM*	.	-27.2%	.
COc1cc2nc(C3CCC3)n(NC(=O)C3CCCC(OC)C3)c(=O)c2cc1OC (stereo not drawn)	-33.2%	16.5%	-19.9%	-13.8	8.9%	-3.1%

Source: PubChem (National Center for Advancing Translational Sciences (NCATS))
